Test results as given in PubChem BioAssay (NCATS).
Results filed as inconclusive are left out. Activity calls are given as the source filed them. Calls come from the whole dose curve; as a rule, active = well fitted curve in the direction sought with a large enough effect; inconclusive = small, poorly fitted or top-dose-only effect, or another doubt; inactive = no such curve, though single readings can be large; an effect the other way counts as inactive or inconclusive.

Assays:
[1] = Quantitative High-Throughput drug screen in 47 multiple myeloma cell lines against the NCATS MIPE library collection: Karpas417_ECACC cell viability assay (AID 1918961); conditions: Karpas417 myeloma viability, CellTiter-Glo ATP luminescence, 48 h; viability (% of DMSO): at 45.8 µM (top of the series)
In short: (§1)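 We plated 500 myeloma cells per well, pinned in MIPE 4.0 compounds, and incubated for 48 hours at 37C. ATP was then quantified with CellTiter-Glo, with DMSO and media-only wells defining 100% and 0%.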

[2] = Quantitative High-Throughput drug screen in 47 multiple myeloma cell lines against the NCATS MIPE library collection: KHM11_PLB cell viability assay (AID 1918962); note: nearly all actives have a fitted effect of over 35% in size
In short: (§2)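 Primary qHTS used for cherry-picking: cells at 500/well, library compounds for 48 h (37C, 5% CO2), luminescent ATP assay.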

[3] = Quantitative High-Throughput drug screen in 47 multiple myeloma cell lines against the NCATS MIPE library collection: JIM3_ECACC cell viability assay (AID 1918963; note: nearly all actives have a fitted effect of over 35% in size)
In short: as §2

[4] = Quantitative High-Throughput drug screen in 47 multiple myeloma cell lines against the NCATS MIPE library collection: JIM1_ECACC cell viability assay (AID 1918964)
In short: as §1

[5] = Quantitative High-Throughput drug screen in 47 multiple myeloma cell lines against the NCATS MIPE library collection: INA6_PLB cell viability assay (AID 1918965; note: nearly all actives have a fitted effect of over 55% in size)
In short: as §1

[6] = Quantitative High-Throughput drug screen in 47 multiple myeloma cell lines against the NCATS MIPE library collection: JJN3_DSMZ cell viability assay (AID 1918966; note: nearly all actives have a fitted effect of over 50% in size)
In short: as §1

[7] = Quantitative High-Throughput drug screen in 47 multiple myeloma cell lines against the NCATS MIPE library collection: H1112_PLB cell viability assay (AID 1918967; note: nearly all actives have a fitted effect of over 30% in size)
In short: as §1

[8] = Quantitative High-Throughput drug screen in 47 multiple myeloma cell lines against the NCATS MIPE library collection: Karpas25_ECACC cell viability assay (AID 1918968; note: nearly all actives have a fitted effect of over 35% in size)
In short: as §1

[9] = Quantitative High-Throughput drug screen in 47 multiple myeloma cell lines against the NCATS MIPE library collection: KMS12BM_JCRB cell viability assay (AID 1918971); note: nearly all actives have a fitted effect of over 35% in size
In short: (§3)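 Approved and investigational drugs from MIPE 4.0 were added by pin tool to 500 cells per well. After 48 hours at 37C, ATP-based CellTiter-Glo luminescence indicated remaining viability.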

[10] = Quantitative High-Throughput drug screen in 47 multiple myeloma cell lines against the NCATS MIPE library collection: KMS12PE_JCRB cell viability assay (AID 1918972); note: nearly all actives have a fitted effect of over 30% in size
In short: as §1

[11] = Quantitative High-Throughput drug screen in 47 multiple myeloma cell lines against the NCATS MIPE library collection: KMS20_JCRB cell viability assay (AID 1918973); note: nearly all actives have a fitted effect of over 45% in size
In short: as §1

[12] = Quantitative High-Throughput drug screen in 47 multiple myeloma cell lines against the NCATS MIPE library collection: KMS21BM_JCRB cell viability assay (AID 1918974); conditions: ATP luminescence, 48 h; viability: at 45.8 µM (top of the series)
In short: as §1

[13] = Quantitative High-Throughput drug screen in 47 multiple myeloma cell lines against the NCATS MIPE library collection: KMS26_JCRB cell viability assay (AID 1918975); note: nearly all actives have a fitted effect of over 45% in size
In short: as §3

[14] = Quantitative High-Throughput drug screen in 47 multiple myeloma cell lines against the NCATS MIPE library collection: MOLP8_DSMZ cell viability assay (AID 1918977); note: nearly all actives have a fitted effect of over 45% in size
In short: (§4)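 Plated at 500 cells per well, myeloma lines received MIPE 4.0 compounds by pin tool. Following 48 h culture at 37 °C, CellTiter-Glo luminescence gave viability relative to DMSO and media-only controls.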

[15] = Quantitative High-Throughput drug screen in 47 multiple myeloma cell lines against the NCATS MIPE library collection: OCIMY1_PLB cell viability assay (AID 1918979); note: nearly all actives have a fitted effect of over 35% in size
In short: as §4

[16] = Quantitative High-Throughput drug screen in 47 multiple myeloma cell lines against the NCATS MIPE library collection: MM1S_ATCC cell viability assay (AID 1918980); note: nearly all actives have a fitted effect of over 45% in size
In short: as §4

[17] = Quantitative High-Throughput drug screen in 47 multiple myeloma cell lines against the NCATS MIPE library collection: MM1R_ATCC cell viability assay (AID 1918981); note: nearly all actives have a fitted effect of over 35% in size
In short: as §4

[18] = Quantitative High-Throughput drug screen in 47 multiple myeloma cell lines against the NCATS MIPE library collection: KMS27_JCRB cell viability assay (AID 1918970); conditions: KMS27 myeloma cells, CellTiter-Glo ATP viability, 48 h; viability (% of DMSO): at 45.8 µM (top of the series); note: nearly all actives have a fitted effect of over 30% in size
In short: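 Myeloma cells (500 per well) were exposed to MIPE 4.0 compounds for 48 h at 37 °C, 5% CO2; viability was read as ATP luminescence with CellTiter-Glo, normalized to DMSO-only (100%) and media-only (0%) wells.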

[19] = Quantitative High-Throughput drug screen in 47 multiple myeloma cell lines against the NCATS MIPE library collection: MMM1_PLB cell viability assay (AID 1918976); note: nearly all actives have a fitted effect of over 35% in size
In short: as §4

[20] = Quantitative High-Throughput drug screen in 47 multiple myeloma cell lines against the NCATS MIPE library collection: NCIH929_DSMZ cell viability assay (AID 1918978); note: nearly all actives have a fitted effect of over 35% in size
In short: as §4
Potency is the fitted concentration of half-maximal effect.

COc1ccc(S(=O)(=O)Nc2cc(-c3c(O)ccc4ccccc34)c(O)c3ccccc23)cc1
active: Potency [1] 1.66 µM | Potency [2] 14.8 µM | Potency [3] 9.35 µM | Potency [4] 3.32 µM | Potency [5] 2.96 µM | Potency [6] 8.33 µM | Potency [7] 9.35 µM | Potency [8] 5.26 µM | Potency [9] 26.4 µM | Potency [10] 13.2 µM | Potency [11] 9.35 µM | Potency [12] 18.7 µM | Potency [13] 14.8 µM | Potency [14] 7.43 µM | Potency [15] 10.5 µM | Potency [16] 2.35 µM | Potency [17] 23.5 µM

CCN(CC)CCNC(=O)c1c(C)[nH]c(C=C2C(=O)Nc3ccc(F)cc32)c1C
active: Potency [1] 0.136 µM | Potency [3] 2.15 µM | Potency [4] 0.481 µM | Potency [5] 1.21 µM | Potency [6] 6.05 µM | Potency [7] 6.79 µM | Potency [8] 1.36 µM | Potency [18] 1.36 µM | Potency [10] 1.36 µM | Potency [11] 0.855 µM | Potency [12] 0.762 µM | Potency [19] 6.79 µM | Potency [20] 0.96 µM | Potency [15] 13.6 µM | Potency [16] 4.81 µM | Potency [17] 3.03 µM

CCCCCCCCCCCCCCCC(=O)OC[C@@H](NC(=O)C(Cl)Cl)[C@H](O)c1ccc([N+](=O)[O-])cc1
inactive: Potency [1] | Potency [3] | Potency [4] | Potency [7] | Potency [18] | Potency [9] | Potency [10] | Potency [11] | Potency [12] | Potency [13] | Potency [14]

CCc1cc(C(C)=NOCc2ccc(C3CCCCC3)c(C(F)(F)F)c2)ccc1CN1CC(C(=O)O)C1
inactive: Potency [5] | Potency [14] | Potency [15] | Potency [16]
active: Potency [1] 0.059 µM | Potency [7] 14.8 µM | Potency [9] 18.7 µM

COc1ccc(CCC(=O)c2c(O)cc(O[C@@H]3O[C@H](CO)[C@@H](O)[C@H](O)[C@@H]3O[C@@H]3O[C@@H](C)[C@H](O)[C@@H](O)[C@@H]3O)cc2O)cc1O
inactive: Potency [1] | Potency [18] | Potency [9] | Potency [10] | Potency [12] | Potency [13] | Potency [15] | Potency [17]
active: Potency [3] 18.7 µM | Potency [8] 9.35 µM | Potency [16] 9.35 µM

COc1cc(C)c(C=CC(C)=CC=CC(C)=CC(=O)O)c(C)c1C
inactive: Potency [1] | Potency [4] | Potency [7] | Potency [8] | Potency [15] | Potency [16] | Potency [17]
active: Potency [3] 0.166 µM | Potency [5] 5.26 µM

O=c1[nH]c(=O)n([C@H]2C[C@@H](O)[C@@H](CO)O2)cc1C=CBr
inactive: Potency [3] | Potency [4] | Potency [5] | Potency [6] | Potency [7] | Potency [8] | Potency [18] | Potency [10] | Potency [11] | Potency [14]
active: viability (% of DMSO) [1] 90.1%
